# According to article PMC7862700, “An all-to-all approach to the identification of sequence-specific readers for epigenetic DNA modifications on cytosine”:
# Legend:
# Assay in all cases: DAPPL (digital affinity profiling via proximity ligation, sequencing); 10 mM Tris-HCl pH 7.5, 50 mM NaCl, 1 mM DTT, 4% glycerol, room temperature, 30 min; GST-TFs on glutathione beads, 16-mer random dsDNA library, 0.1% formaldehyde crosslink after washing; high values mean tight binding
# [1] = molecular target: T1, FEV (Homo sapiens, UniProt Q99581 1-238); details: protein: recombinant; tags: N-terminal GST; dsDNA, one strand shown
# T1 sequence: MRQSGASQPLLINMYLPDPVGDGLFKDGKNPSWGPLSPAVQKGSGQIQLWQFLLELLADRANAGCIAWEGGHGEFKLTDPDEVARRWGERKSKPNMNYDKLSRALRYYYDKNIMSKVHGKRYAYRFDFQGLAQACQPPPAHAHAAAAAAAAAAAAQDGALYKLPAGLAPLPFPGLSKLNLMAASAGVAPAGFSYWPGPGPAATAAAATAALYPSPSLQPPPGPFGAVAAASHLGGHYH
# Procedure, shortened: (§1)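 Pools of DNA-barcoded human transcription factors, expressed in yeast as GST fusions on glutathione beads and combined with a tag-only sample, were incubated with 200 nmole of a 16-mer random double-stranded DNA library. Incubation took 30 min at room temperature in Tris/NaCl/DTT/glycerol buffer and was followed by washing, 0.1% formaldehyde crosslinking, proximity ligation (BsaI/T4 ligase, 1 h, 37 °C), PCR amplification and sequencing on an Illumina NextSeq500. Binding signal is the ratio of a hexamer's read frequency for a factor to its frequency for the tag-only sample.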
# [2] = molecular target: ETV5 (Homo sapiens, UniProt P41161 1-510); details: protein: recombinant; tags: N-terminal GST; dsDNA, one strand shown
# Chain of ETV5 (P41161 whole entry): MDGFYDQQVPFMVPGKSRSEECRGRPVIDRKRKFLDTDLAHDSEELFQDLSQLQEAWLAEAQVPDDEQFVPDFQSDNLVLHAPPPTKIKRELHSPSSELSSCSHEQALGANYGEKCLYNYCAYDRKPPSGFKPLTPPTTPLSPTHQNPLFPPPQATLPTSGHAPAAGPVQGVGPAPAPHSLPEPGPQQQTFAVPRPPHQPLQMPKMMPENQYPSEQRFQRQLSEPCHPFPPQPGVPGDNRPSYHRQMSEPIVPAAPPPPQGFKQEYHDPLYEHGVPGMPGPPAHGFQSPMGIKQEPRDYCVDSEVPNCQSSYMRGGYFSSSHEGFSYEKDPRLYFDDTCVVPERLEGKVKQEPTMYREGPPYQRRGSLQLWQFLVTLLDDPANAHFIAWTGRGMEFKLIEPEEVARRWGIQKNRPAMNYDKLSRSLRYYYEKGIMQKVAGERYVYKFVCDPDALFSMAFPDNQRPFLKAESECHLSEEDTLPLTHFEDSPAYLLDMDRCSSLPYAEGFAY
# Procedure, shortened: as §1
# [3] = molecular target: HSF1 (Homo sapiens, UniProt Q00613 1-529); details: protein: recombinant; tags: N-terminal GST; chain copies: 3; dsDNA, one strand shown
# Chain of HSF1 (Q00613 whole entry): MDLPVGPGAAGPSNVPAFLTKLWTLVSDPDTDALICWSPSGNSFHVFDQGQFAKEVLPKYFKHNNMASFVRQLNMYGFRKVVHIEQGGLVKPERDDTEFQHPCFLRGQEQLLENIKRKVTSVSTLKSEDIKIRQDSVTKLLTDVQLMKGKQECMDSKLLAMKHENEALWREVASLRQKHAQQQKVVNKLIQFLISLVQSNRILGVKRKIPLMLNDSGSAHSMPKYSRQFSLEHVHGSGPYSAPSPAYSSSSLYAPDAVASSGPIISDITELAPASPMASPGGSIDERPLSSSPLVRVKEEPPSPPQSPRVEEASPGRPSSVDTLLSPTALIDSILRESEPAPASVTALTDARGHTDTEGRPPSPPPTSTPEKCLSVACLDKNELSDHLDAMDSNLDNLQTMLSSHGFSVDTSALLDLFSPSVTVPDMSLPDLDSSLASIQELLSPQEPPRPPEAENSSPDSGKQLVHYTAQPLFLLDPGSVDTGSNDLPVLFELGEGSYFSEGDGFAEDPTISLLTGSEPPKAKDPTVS
# Procedure, shortened: as §1
# [4] = molecular target: T2, SPIC (Homo sapiens, UniProt Q8N5J4 1-248); details: protein: recombinant; tags: N-terminal GST; dsDNA, one strand shown
# T2 sequence: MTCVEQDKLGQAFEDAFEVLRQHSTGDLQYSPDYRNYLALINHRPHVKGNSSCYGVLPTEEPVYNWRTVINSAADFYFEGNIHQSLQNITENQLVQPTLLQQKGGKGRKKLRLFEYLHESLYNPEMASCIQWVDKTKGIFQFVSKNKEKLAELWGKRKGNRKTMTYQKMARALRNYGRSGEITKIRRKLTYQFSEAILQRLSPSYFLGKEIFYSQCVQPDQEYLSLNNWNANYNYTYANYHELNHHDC
# Procedure, shortened: as §1
# [5] = molecular target: ELF4 (Homo sapiens, UniProt Q99607 1-663); details: protein: recombinant; tags: N-terminal GST; dsDNA, one strand shown
# Chain of ELF4 (Q99607 whole entry): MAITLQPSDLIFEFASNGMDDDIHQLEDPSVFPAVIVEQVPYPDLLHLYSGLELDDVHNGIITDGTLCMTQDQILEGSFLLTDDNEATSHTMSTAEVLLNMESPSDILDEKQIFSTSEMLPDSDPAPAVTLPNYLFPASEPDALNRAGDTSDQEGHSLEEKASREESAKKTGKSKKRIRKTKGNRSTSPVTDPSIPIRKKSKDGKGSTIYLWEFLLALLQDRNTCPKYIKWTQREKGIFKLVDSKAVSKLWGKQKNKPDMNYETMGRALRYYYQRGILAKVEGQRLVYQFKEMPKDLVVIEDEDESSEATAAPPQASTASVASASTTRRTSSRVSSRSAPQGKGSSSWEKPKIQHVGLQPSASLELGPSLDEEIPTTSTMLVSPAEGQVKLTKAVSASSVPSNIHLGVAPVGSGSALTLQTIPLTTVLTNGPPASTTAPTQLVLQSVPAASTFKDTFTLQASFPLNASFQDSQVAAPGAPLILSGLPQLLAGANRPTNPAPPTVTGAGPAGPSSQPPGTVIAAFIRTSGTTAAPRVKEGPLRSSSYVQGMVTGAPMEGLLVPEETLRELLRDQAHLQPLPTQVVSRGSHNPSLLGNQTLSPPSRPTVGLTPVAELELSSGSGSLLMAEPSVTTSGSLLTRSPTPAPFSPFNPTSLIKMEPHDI
# Procedure, shortened: as §1
# [6] = molecular target: T3, ELK4 (Homo sapiens, UniProt P28324-2 1-405); details: protein: recombinant; tags: N-terminal GST; dsDNA, one strand shown
# T3 sequence: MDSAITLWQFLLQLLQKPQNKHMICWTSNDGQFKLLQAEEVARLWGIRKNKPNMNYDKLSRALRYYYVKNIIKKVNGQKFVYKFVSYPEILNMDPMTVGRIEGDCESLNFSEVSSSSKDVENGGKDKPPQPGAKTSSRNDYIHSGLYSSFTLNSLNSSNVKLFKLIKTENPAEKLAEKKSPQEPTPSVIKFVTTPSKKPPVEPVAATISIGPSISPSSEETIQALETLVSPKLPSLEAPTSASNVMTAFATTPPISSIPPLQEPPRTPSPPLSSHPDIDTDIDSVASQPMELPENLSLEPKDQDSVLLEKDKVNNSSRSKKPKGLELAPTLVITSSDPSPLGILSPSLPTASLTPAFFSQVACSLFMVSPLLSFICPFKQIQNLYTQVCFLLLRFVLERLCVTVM
# Procedure, shortened: as §1
# [7] = molecular target: T4, ETV2 (Homo sapiens, UniProt O00321 1-342); details: protein: recombinant; tags: N-terminal GST; dsDNA, one strand shown
# T4 sequence: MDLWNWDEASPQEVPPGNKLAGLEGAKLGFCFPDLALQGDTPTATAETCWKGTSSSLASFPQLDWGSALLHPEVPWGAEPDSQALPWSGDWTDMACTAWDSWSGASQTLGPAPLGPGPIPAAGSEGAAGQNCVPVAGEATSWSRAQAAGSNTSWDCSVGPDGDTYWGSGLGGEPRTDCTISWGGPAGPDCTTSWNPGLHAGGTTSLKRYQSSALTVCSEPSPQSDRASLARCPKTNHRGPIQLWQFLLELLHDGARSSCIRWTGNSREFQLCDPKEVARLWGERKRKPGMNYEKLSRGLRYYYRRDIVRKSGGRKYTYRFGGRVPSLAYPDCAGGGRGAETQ
# Procedure, shortened: as §1
# [8] = molecular target: T5, ELF3 (Homo sapiens, UniProt P78545 1-371); details: protein: recombinant; tags: N-terminal GST; dsDNA, one strand shown
# T5 sequence: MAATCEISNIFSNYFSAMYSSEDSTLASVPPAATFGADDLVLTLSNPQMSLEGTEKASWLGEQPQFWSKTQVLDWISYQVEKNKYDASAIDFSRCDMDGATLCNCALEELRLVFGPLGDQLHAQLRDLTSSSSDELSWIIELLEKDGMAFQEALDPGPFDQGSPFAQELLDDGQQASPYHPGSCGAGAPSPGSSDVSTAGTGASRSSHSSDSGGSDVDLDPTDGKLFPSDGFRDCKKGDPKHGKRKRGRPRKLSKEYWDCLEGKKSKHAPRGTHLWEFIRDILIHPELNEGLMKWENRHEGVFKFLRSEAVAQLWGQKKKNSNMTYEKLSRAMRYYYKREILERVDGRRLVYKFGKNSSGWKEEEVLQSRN
# Procedure, shortened: as §1
# [9] = molecular target: CRX (Homo sapiens, UniProt O43186 1-299); details: protein: recombinant; tags: N-terminal GST; dsDNA, one strand shown
# Chain of CRX (O43186 whole entry): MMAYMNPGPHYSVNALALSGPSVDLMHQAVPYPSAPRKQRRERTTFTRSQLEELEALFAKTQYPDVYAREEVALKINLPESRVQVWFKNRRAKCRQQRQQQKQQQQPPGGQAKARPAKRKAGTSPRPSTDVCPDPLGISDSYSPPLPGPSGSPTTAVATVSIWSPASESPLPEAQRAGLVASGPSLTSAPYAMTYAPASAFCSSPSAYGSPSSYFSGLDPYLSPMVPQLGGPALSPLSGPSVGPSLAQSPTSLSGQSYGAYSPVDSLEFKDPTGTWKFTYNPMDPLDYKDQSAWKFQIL
# Procedure, shortened: as §1
# [10] = molecular target: ETV1 (Homo sapiens, UniProt P50549 1-477); details: protein: recombinant; tags: N-terminal GST; dsDNA, one strand shown
# Chain of ETV1 (P50549 whole entry): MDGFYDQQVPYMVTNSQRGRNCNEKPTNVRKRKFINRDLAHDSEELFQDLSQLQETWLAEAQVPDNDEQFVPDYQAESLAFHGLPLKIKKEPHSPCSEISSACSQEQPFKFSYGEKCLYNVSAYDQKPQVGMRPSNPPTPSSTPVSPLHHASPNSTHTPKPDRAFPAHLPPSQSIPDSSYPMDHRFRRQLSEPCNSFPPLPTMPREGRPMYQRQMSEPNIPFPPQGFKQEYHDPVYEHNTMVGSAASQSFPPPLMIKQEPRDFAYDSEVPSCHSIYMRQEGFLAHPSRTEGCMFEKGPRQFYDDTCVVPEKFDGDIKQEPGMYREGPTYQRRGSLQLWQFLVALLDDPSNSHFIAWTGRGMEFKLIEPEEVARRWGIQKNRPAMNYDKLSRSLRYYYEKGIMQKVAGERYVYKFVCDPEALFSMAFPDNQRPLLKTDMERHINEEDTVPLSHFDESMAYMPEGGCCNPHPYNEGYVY
# Procedure, shortened: as §1
sequence,measurement,setting,value
GCTCGC,binding signal,[1],"1.42 fold enrichment (6-mer frequency, TF over GST control)"
same,binding signal,[2],"1.32 fold enrichment (6-mer frequency, TF over GST control)"
same,binding signal,[3],"1.25 fold enrichment (6-mer frequency, TF over GST control)"
same,binding signal,[4],"1.44 fold enrichment (6-mer frequency, TF over GST control)"
same,binding signal,[5],"1.28 fold enrichment (6-mer frequency, TF over GST control)"
same,binding signal,[6],"1.52 fold enrichment (6-mer frequency, TF over GST control)"
same,binding signal,[7],"1.17 fold enrichment (6-mer frequency, TF over GST control)"
same,binding signal,[8],"1.51 fold enrichment (6-mer frequency, TF over GST control)"
same,binding signal,[9],"1.12 fold enrichment (6-mer frequency, TF over GST control)"
same,binding signal,[10],"1.37 fold enrichment (6-mer frequency, TF over GST control)"
